Results: PubChem BioAssay AID1851 (National Center for Advancing Translational Sciences (NCATS), 2009)
Where “and” joins values, the source holds several entries; their conditions need not be identical. Equal values may be shown once. Among all 16,000 compounds or so, about 5,100 (32%) were called active. About 25% were inconclusive and are not listed. Calls follow the shape of the dose curve; as a rule, active = well fitted curve in the direction sought with a large enough effect; inconclusive = small, poorly fitted or top-dose-only effect, or effect the other way; inactive = no such curve, though single readings can be large or run the other way. The list shows a part of the results.
% is scaled to controls: 0 for no effect and ±100 for the full control effect.

These compounds were tested against Cytochrome P450 3A4 (Homo sapiens) (UniProt P08684) (assay: Cytochrome panel assay with activity outcomes). Settings: recombinant CYP, pro-luciferin dealkylation, luminescence, p450-cyp3a4; series mostly up to 57.1 µM; activity, negative = inhibition: at the top concentration.
Cytochrome P450 3A4 (Homo sapiens), sequence (P08684 whole entry, looked up): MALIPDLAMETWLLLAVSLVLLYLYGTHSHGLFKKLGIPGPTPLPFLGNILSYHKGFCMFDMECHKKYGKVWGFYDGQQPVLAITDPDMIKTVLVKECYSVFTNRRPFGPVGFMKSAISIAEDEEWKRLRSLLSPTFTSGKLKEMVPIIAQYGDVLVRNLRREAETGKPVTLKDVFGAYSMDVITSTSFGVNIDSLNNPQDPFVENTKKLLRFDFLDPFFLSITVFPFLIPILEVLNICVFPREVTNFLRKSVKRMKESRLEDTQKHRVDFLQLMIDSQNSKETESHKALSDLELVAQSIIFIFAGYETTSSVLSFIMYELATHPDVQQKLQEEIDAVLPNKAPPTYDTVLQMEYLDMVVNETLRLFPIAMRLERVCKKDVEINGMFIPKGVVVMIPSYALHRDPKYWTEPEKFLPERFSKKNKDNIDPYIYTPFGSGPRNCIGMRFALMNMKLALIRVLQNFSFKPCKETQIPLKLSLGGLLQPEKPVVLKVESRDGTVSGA
For `NC(=NCCC[C@H](N)C(=O)O)NO`, the “activity, negative = inhibition” value was -2.65% (inactive).
In the case of `COc1ccc(NC(=S)Nc2ccccc2)cc1`, the activity, negative = inhibition is reported as -19.5% [at 11.4 µM] (inactive).
With `O=C(O)CONC(=O)c1cc(OCC(F)(F)F)ccc1OCC(F)(F)F` the “activity, negative = inhibition” value was -2.97% (inactive).
For `CC(=O)CC(=O)Nc1ccc2ccccc2c1`, the activity, negative = inhibition was -28.5% [at 11.4 µM] (inactive).
For `Cc1cccc2c1OCC/C2=N\NC(=O)COc1ccccc1`, the AC50 was 15.8 µM (active).
For `Cc1cc2ccccc2n1CCNC(=O)C1CCCC1`, the AC50 was 4.47 µM (active).
For `CCC(=O)NCCNC(=O)c1c(SC)nsc1SC`, the “activity, negative = inhibition” value was -11.1% (inactive).
For `COc1cc(/C=N/NC(=O)c2cccnc2)ccc1OC(=O)c1ccc2c(c1)OCO2`, the AC50 was 1.26 µM (active).
For `CCN1C(=O)/C(=C/C=C2/SCCN2C)SC1=S`, the activity, negative = inhibition was 0.316% [at 2.29 µM] (inactive).
In the case of `O=c1[nH][nH]c(C(F)(F)F)c1C=Nc1ccccc1Cl`, the “activity, negative = inhibition” value is reported as -10.9% (inactive).
`O=C(Cn1cnc2c(oc3ccccc32)c1=O)NCc1ccco1` was tested, and the “activity, negative = inhibition” value was -25.9% (inactive).
With `COc1cc(/C=C(/C#N)c2nc3ccccc3[nH]2)ccc1Oc1ncccc1[N+](=O)[O-]` the AC50 was 1.58 µM (active).
With `c1ccc(-c2nc(N3CCCCCC3)nc(-n3ccnc3)n2)cc1` the AC50 was 0.708 µM (active).
In the case of `CSc1ccc(CNc2ccc(C)c(C)c2)cc1`, the AC50 is reported as 12.6 µM (active).
`COc1ccc(-c2nc3cnc(OC)nc3n(C)c2=O)cc1` was tested, and the AC50 was 25.1 µM (active).
In the case of `CC1=C(C(N)=O)C(c2ccccc2)n2nc(-c3ccncc3)nc2N1` (configuration not stated), the AC50 is reported as 11.2 µM (active).
For `CC(C)(C)C(=O)NNC(=O)CCCOc1ccc(Cl)cc1Cl`, the “activity, negative = inhibition” value was -26.2% (inactive).
`COc1ccccc1OCCn1cc(C(=O)c2ccco2)c2ccccc21` was tested, and the AC50 was 3.98 µM (active).
For `COc1ccc(-n2c(C)nn(C)c2=O)cc1`, the “activity, negative = inhibition” value was -13.8% (inactive).
`C/C(CCN1CCCCc2nc(C)c(C)cc21)=N\O[C@@H](C)c1cn([C@H](CO)Cc2ccccc2)nn1` was tested, and the AC50 was 3.98 µM (active) and 5.01 µM (active).
For `O=c1cnc2cnc(OCc3ccccc3)nc2n1Cc1ccc(F)cc1`, the AC50 was 5.01 µM (active).
`Cn1ncc([N+](=O)[O-])c1C(=O)N1CCOCC1` was tested, and the activity, negative = inhibition was -9.46% [at 2.29 µM] (inactive).
In the case of `Cc1ccc(/C=C2\Sc3ccccc3C2=O)s1`, the AC50 is reported as 20 µM (active).
In the case of `O=C(O)c1cccc2cccc(-c3cccc4cccc(C(=O)O)c34)c12`, the activity, negative = inhibition is reported as -5.55% [at 11.4 µM] (inactive).
`COc1ccc(S(=O)(=O)NNC(=O)C2Cc3c(ccc4ccccc34)O2)cc1` (configuration not stated) was tested, and the AC50 was 10 µM (active).
With `CCOc1ccc(N(C(=O)/C=C/C(=O)Nc2cc(C)on2)C(C(=O)NC2CCCC2)c2ccccc2C)cc1` (configuration not stated) the AC50 was 0.891 µM (active).
In the case of `Cc1ccc(/C=N\NC(=O)c2cc(OCC(F)(F)F)ccc2OCC(F)(F)F)cc1`, the “activity, negative = inhibition” value is reported as -21.6% (inactive).
For `CCCCC(=O)N/N=C(\C)CC(=O)Nc1cc(Cl)ccc1OC`, the AC50 was 4.47 µM (active).
With `Cc1nc(N=Nc2cc(S(=O)(=O)O)ccc2S(=O)(=O)O)c(COP(=O)(O)O)c(C=O)c1O` the “activity, negative = inhibition” value was -14.1% (inactive).
For `CCN(CC(=O)NCc1cccs1)S(=O)(=O)c1ccc(C(C)C)cc1`, the AC50 was 7.08 µM (active).
For `O=C(Nc1ccccc1)[C@@]12C[C@@H]1/C(=N/O)c1ccccc1O2`, the “activity, negative = inhibition” value was -18.7% (inactive).
With `COc1ccc(NC(=O)c2ccc(C(=O)c3cc(OC)ccc3OC)cc2)cc1` the “activity, negative = inhibition” value was -14.7% (inactive).
`O=C(NCCCN1CCCC1=O)c1ccc(CNS(=O)(=O)c2ccc(F)cc2)cc1` was tested, and the activity, negative = inhibition was -13.5% [at 11.4 µM] (inactive).
`CC(C)C(O)(C(C)C)C(C)C` was tested, and the activity, negative = inhibition was -4.9% [at 11.4 µM] (inactive).
For `CCOC(=O)CCN1C(=O)[C@H]2[C@H]3[C@H](O)[C@H](O)C/C(=N/OC[C@@H](O)COCc4ccco4)[C@@H]3CC[C@@H]2C1=O`, the activity, negative = inhibition was -16.7% [at 11.4 µM] (inactive).
In the case of `CCN1CCCC1CNC(=O)C(=O)Nc1ccccc1OC` (configuration not stated), the “activity, negative = inhibition” value is reported as -20.6% (inactive).
`CCCC12CN3CC(CCC)(CN(C1)C3C(O)C(O)C(O)CO)C2=O` (configuration not stated) was tested, and the “activity, negative = inhibition” value was 0.643% [at 11.4 µM] (inactive).
With `CC(=O)NCCc1ccc(O)c(O)c1` the “activity, negative = inhibition” value was -7.98% (inactive).
With `Nc1nc2n[nH]nc2c(=O)[nH]1` the “activity, negative = inhibition” value was -18.8% [at 25.6 µM] (inactive).
With `CON(C)C(=O)c1nnc2c(n1)[nH]c1ccccc12` the activity, negative = inhibition was -23% [at 11.4 µM] (inactive).
`NC1=N[C@H](c2ccc(Cl)cc2)N(c2ccc(S(=O)(=O)Nc3ncccn3)cc2)C(N)=N1` was tested, and the activity, negative = inhibition was 6.25% [at 11.4 µM] (inactive).
With `CC[N+](CC)(CC)CC` the “activity, negative = inhibition” value was -3.53% (inactive).
In the case of `CCOC(=O)c1nc(N)sc1C(=O)OCC`, the “activity, negative = inhibition” value is reported as -9.41% (inactive).
For `O=C(O)CN(CCN(CC(=O)O)CC(=O)O)CC(=O)O.[Mn]`, the activity, negative = inhibition was 1.35% [at 11.4 µM] (inactive).
With `O=C(O)C[C@H](S)C(=O)O` the activity, negative = inhibition was -4.75% [at 11.4 µM] (inactive).
In the case of `Cc1cnc(C(=O)OCC(=O)NC(C)C)cn1`, the activity, negative = inhibition is reported as -1.72% [at 2.29 µM] (inactive).
In the case of `Cc1[nH]c2ccccc2c1C(c1ccccn1)N1CCC(C)CC1` (configuration not stated), the AC50 is reported as 2.24 µM (active).
In the case of `CN1CCN(c2ncc3nc(-c4ccccc4)c(=O)n(C)c3n2)CC1`, the “activity, negative = inhibition” value is reported as 16% (inactive).
With `CC(=O)NCCNc1nc(-c2ccc3c(c2)OCO3)nc2ccccc12` the AC50 was 3.98 µM (active).
`NS(=O)(=O)c1ccc(N=Nc2c(O)c(C(=O)O)cc3ccccc23)cc1` was tested, and the activity, negative = inhibition was -2.48% [at 11.4 µM] (inactive).
`CON1C(=O)C(=O)N(OC)C(C)(C)C1C` (configuration not stated) was tested, and the “activity, negative = inhibition” value was -4.17% (inactive).
In the case of `Cc1ccc(OC(=O)c2ccc(N3CCOCC3)c([N+](=O)[O-])c2)cc1`, the “activity, negative = inhibition” value is reported as 19.3% (inactive).
